HSF1 inh: HSF1 inhibition. NIH3T3-HGL HSE-luciferase, MG132-induced, luminescence 8 h; active compounds read low. activity change, negative = inhibition, % at 7.5 µM (by protocol). 300,000 tested, 0.77% active. AID 2098;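 active = more than half of replicate wells show activity change below -50%, luminescence cut by over half; inconclusive = some wells, but at most half, below -50%; inactive = no replicate well below -50%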;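 note: luciferase reports HSF-1 transcriptional activity via heat shock element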
LMP1 NFkB inh: inhibitors of Epstein-Barr LMP1-induced NF-kappaB reporter. AID 504558. inhibition, % at 12.5 µM. LMP1-induced NF-kappaB luciferase reporter cells, luminescence. 350,000 tested, 0.69% active; in the data active = inhibition above about 41%; inconclusive = no clear call, values can overlap the other calls
HSF1 activator: increases HSF-1 driven luciferase reporter signal; NIH3T3-HGL HSF-1 luciferase reporter, MG132, 8 h; 100% = twice DMSO control signal; activation, % at 9 µM; 300,000 tested, 1.7% active;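 active = mean replicate activation of at least 50% with a set share of replicates each reaching 50%; inconclusive = only one of those two conditions met; inactive = mean below 50% and too few replicates reaching it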
HSP90 refold inh: inhibitors of HSP90 luciferase refolding in rabbit reticulocyte lysate; inhibition, % at 5.6 µM; AID 1789; 290,000 tested, 0.91% active; luciferase refolding luminescence, 3 h;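 active = inhibition above the screen-wide mean plus 3 SD, computed separately per campaign, cut at about 16% in these data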;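 note: inhibitors lower the luminescence because luciferase stays unfolded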
TWEAK-Fn14 inh: TWEAK-Fn14 signaling inhibition | TWEAK-stimulated Fn14 reporter cells, luciferase luminescence, 8 h | inhibition, % at 10 µM | 360,000 tested, 2% active | AID 1159606; in the data active = inhibition above about 50%
TROY signal inh: blocks TROY-dependent signaling in reporter cells; inhibition, % at 10 µM; Q293 LMP1-TROYcd NF-kB luciferase reporter, 4 h; AID 1347056; 360,000 tested, 0.98% active;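 active = compounds whose plate-normalised and pattern-corrected inhibition of the luciferase reporter signal at the single screening dose is 50% or more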
HSP90 inh confirm: confirmation of HSP90 inhibitors; inhibition, % at 5.9 µM; shares compounds with HSP90 refold inh; 2,300 tested, 64% active; AID 1846; rabbit reticulocyte lysate, luciferase refolding luminescence, 3 h; in the data active = inhibition above about 18%
FLuc counter: blocks native firefly luciferase in HSP90 counter-screen. shares compounds with HSP90 refold inh. purified native firefly luciferase, luminescence. inhibition, % at 5.9 µM. 2,300 tested, 48% active. AID 1847;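 active = inhibition above the mean inhibition of all tested sample wells plus 3 SD, cut at about 10% in these data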
Target sequence (P08659 whole entry, looked up): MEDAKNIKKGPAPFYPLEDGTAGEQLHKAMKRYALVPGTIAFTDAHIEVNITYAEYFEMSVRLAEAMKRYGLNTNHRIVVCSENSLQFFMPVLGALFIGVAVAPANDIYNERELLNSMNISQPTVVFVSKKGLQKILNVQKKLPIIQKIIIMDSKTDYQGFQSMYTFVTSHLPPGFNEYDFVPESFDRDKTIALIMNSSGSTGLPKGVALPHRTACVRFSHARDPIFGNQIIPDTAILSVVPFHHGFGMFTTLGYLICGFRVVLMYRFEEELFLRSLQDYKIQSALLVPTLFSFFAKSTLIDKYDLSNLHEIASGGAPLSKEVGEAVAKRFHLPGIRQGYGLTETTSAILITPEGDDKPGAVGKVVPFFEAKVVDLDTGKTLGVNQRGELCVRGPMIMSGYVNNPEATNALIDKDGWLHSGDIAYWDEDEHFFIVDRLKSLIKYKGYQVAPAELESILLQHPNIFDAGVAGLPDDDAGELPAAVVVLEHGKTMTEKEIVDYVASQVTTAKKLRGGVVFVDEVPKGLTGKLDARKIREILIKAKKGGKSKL
Of the large screens only hits and unclear results are named; the others gave an inactive call (follow-up assays come after a bar, where shown). Rows were chosen to be rich in hits. Some 4.7% of all compounds tested hit in one or more screens of this group.

O=C(Nc1ccc2ccccc2c1)c1ccccc1O	HSP90 refold inh 39.1, TWEAK-Fn14 inh 90.2, TROY signal inh 58.9 | HSP90 inh confirm 53.7 | FLuc counter 45.6
O=C(O)c1ccc2c(c1)C(=O)/C(=C\c1ccco1)C2=O	none
CC(C)(C)c1ccc(C(=O)c2c[nH]c(C(=O)O)c2)cc1	HSP90 refold inh 53, TWEAK-Fn14 inh 50 | HSP90 inh confirm 63 | FLuc counter inactive
C/C(=N/NC(=O)c1ccccn1)c1ccc(O)cc1	HSP90 refold inh 20.4 | HSP90 inh confirm inactive | FLuc counter inactive
O=C(NCCc1ccccc1)c1oc2ccccc2c1COc1ccccc1	none
O=C(CCc1c[nH]c2ccccc12)N1CCN(S(=O)(=O)c2ccc([N+](=O)[O-])cc2)CC1	none (no result: HSF1 inh, HSF1 activator, HSP90 refold inh)
CC(C)C(=O)N1CCN(c2ccc(NC(=O)c3ccc([N+](=O)[O-])o3)cc2Cl)CC1	none (no result: HSF1 inh, HSF1 activator)
CN(C)c1ccc(/C=C2\SC(N3CCCCC3)=NC2=O)cc1	HSF1 inh inconclusive, HSP90 refold inh 45, TWEAK-Fn14 inh 83, TROY signal inh 74 | HSP90 inh confirm 55 | FLuc counter 60
C/C(=N\Nc1ccc(C(=O)O)cc1)c1nc2ccccc2n1C	none (no result: LMP1 NFkB inh, TWEAK-Fn14 inh, TROY signal inh)
N#Cc1ccccc1NC(=O)CSc1nnc(-c2ccccc2)n1-c1ccccc1	none
CCC(=O)Nc1cccc(-c2ccc(N3CCC(C)CC3)nn2)c1	HSP90 refold inh 32.7, TWEAK-Fn14 inh 60.0 | HSP90 inh confirm 66.4 | FLuc counter 44.9
O=C(Nc1nnc([C@@H]2C[C@H](O)[C@@H](CO)O2)s1)NC1CCCCC1	none (no result: HSF1 inh, LMP1 NFkB inh, HSF1 activator, HSP90 refold inh)
CC(=O)c1ccc(NC(=O)c2cnn3ccccc23)cc1	HSF1 inh inconclusive, HSP90 refold inh 42, TWEAK-Fn14 inh 71 | HSP90 inh confirm 63 | FLuc counter 12
COc1ccc(C(=O)Nn2c(SCC(=O)NC3CCCC3)nc3ccccc3c2=O)cc1	HSF1 inh -58, HSP90 refold inh 72, TWEAK-Fn14 inh 78, TROY signal inh 79 | HSP90 inh confirm 52 | FLuc counter 49
COc1ccc(C(=O)Nn2c(SCC(=O)NCc3ccccc3)nc3ccccc3c2=O)cc1	HSF1 inh -61, HSP90 refold inh 68, TWEAK-Fn14 inh 85, TROY signal inh 78 | HSP90 inh confirm 50 | FLuc counter 49
CCOC(=O)C1=CCN(S(=O)(=O)c2ccc(F)cc2)C1c1cccc(F)c1 (stereo not given)	none (no result: HSF1 inh, LMP1 NFkB inh, HSF1 activator, HSP90 refold inh)
COC(=O)C[C@@H]1C[C@@H]2c3cc(NS(=O)(=O)c4ccc(F)cc4)ccc3O[C@@H]2[C@@H](CO)O1	none (no result: HSF1 inh, HSF1 activator, HSP90 refold inh)
O=C(OCC(=O)c1cccs1)c1ccccc1	none
CCn1c2c(c(=N)c3c1CCC3)CCCC2	none (no result: LMP1 NFkB inh)
COc1cccc(-c2nc(-c3ccccn3)no2)c1	HSP90 refold inh 69 (no result: LMP1 NFkB inh, TWEAK-Fn14 inh, TROY signal inh) | HSP90 inh confirm 86 | FLuc counter 78
CCOC(=O)C1=C(CC)Nc2ccccc2N=C1NC(=O)c1cc(C)on1	none (no result: HSF1 inh, HSF1 activator, HSP90 refold inh)
CC1(C)Cc2nc3sc4c(SCC(=O)O)ncnc4c3cc2CO1	LMP1 NFkB inh 52, HSP90 refold inh 19 (no result: HSF1 inh, HSF1 activator) | HSP90 inh confirm 31 | FLuc counter inactive
CCOc1ccccc1Nc1nc(-c2sc(NC(=O)c3ccc([N+](=O)[O-])cc3)nc2C)cs1	HSP90 refold inh 79 (no result: LMP1 NFkB inh, TWEAK-Fn14 inh, TROY signal inh) | HSP90 inh confirm 20 | FLuc counter inactive
O=c1c(Cl)c(N2CCCCC2)cnn1-c1nc2ccccc2[nH]1	LMP1 NFkB inh 78, HSP90 refold inh 65, TWEAK-Fn14 inh 104, TROY signal inh 82 | HSP90 inh confirm 86 | FLuc counter 80
CC1=C(C(=O)N2CCCCCC2)CC(CC(=O)NCc2cccc3ccccc23)C(=O)N1CCC1=CCCCC1 (stereo not given)	none (no result: HSF1 inh, LMP1 NFkB inh, HSF1 activator, HSP90 refold inh)
CC(C)(C)c1ccc(C(=O)Nc2nnc(SCC(=O)NCC3CCCO3)s2)cc1 (stereo not given)	LMP1 NFkB inh 49, HSP90 refold inh 36, TWEAK-Fn14 inh 71 | HSP90 inh confirm 54 | FLuc counter 45
Cc1ccccc1Nc1nc(-c2sc(NC(=O)c3cccc(Cl)c3)nc2C)cs1	HSP90 refold inh 78 (no result: LMP1 NFkB inh, TWEAK-Fn14 inh, TROY signal inh) | HSP90 inh confirm 52 | FLuc counter inactive
CC(C)(C)c1ccc(-c2nc(-c3ccncc3)no2)cc1	HSP90 refold inh 20, TWEAK-Fn14 inh 79, TROY signal inh 72 | HSP90 inh confirm 33 | FLuc counter 32
Cc1ccsc1/C=N\NC(=O)c1n[nH]c2c1CCC2	HSP90 refold inh 20, TWEAK-Fn14 inh 81 | HSP90 inh confirm 48 | FLuc counter 43
O=C(CC(Nc1ccccc1Cl)C(=O)OCC(=O)c1cccs1)c1ccccc1 (stereo not given)	HSF1 inh -58, HSP90 refold inh 32, TWEAK-Fn14 inh 70, TROY signal inh 71 | HSP90 inh confirm 43 | FLuc counter 38
Cc1ccc(-c2ccc(/C=N/NC(=O)c3ccccc3O)o2)cc1	HSP90 refold inh 22 (no result: LMP1 NFkB inh, TWEAK-Fn14 inh, TROY signal inh) | HSP90 inh confirm inactive | FLuc counter inactive
CCN(CC)c1ccc2nc3c4ccccc4c(=O)cc-3oc2c1	HSF1 inh -62.8, HSP90 refold inh 46.9 (no result: LMP1 NFkB inh, TWEAK-Fn14 inh, TROY signal inh) | HSP90 inh confirm 48.0 | FLuc counter 32.4
Cc1ccc(/C=C2/C(=O)c3ccc(C(=O)O)cc3C2=O)o1	HSP90 refold inh 22 | HSP90 inh confirm 46 | FLuc counter inactive
O=C(Nc1nc2ccccc2[nH]1)c1cccc([N+](=O)[O-])c1	none
COc1ccc2occ(C(=O)c3ccc(N)cc3)c2c1	none
CC(=O)NCCC(=O)N(Cc1ccccc1)c1nc2c(C)cccc2s1	none
Cc1c(-c2ccccn2)c(=O)[nH]n1-c1ccc(F)cc1	HSP90 refold inh 22, TWEAK-Fn14 inh 51 | HSP90 inh confirm 30 | FLuc counter inactive
O=C(Nc1ccc2ccccc2c1)c1ccc(Cl)cc1Cl	HSF1 activator 50.8, HSP90 refold inh 17.0 | HSP90 inh confirm 37.1 | FLuc counter 20.5
COc1ccc(C(=O)CC(C(=O)O)c2ccc3c(c2)OCO3)cc1OC (stereo not given)	none (no result: HSF1 inh, HSF1 activator, HSP90 refold inh)
CC1=C(C(=O)N2CCOCC2)CC(CC(=O)NC2CCCC2)C(=O)N1CCCN1CCCC1=O (stereo not given)	none (no result: HSF1 inh, HSF1 activator, HSP90 refold inh)
Cc1ccccc1Nc1nc(-c2sc(NC(=O)c3ccccc3)nc2C)cs1	HSP90 refold inh 59 (no result: LMP1 NFkB inh, TWEAK-Fn14 inh, TROY signal inh) | HSP90 inh confirm 30 | FLuc counter inactive
CCOC(=O)Cn1nc(C)n(-c2ccc(C(C)(C)C)cc2)c1=O	HSP90 refold inh 17.0 | HSP90 inh confirm inactive | FLuc counter inactive
CCN(CC)c1ccc2cc(/C(N)=N/NC(=O)c3cccs3)c(=O)oc2c1	HSP90 refold inh 22 (no result: LMP1 NFkB inh, TWEAK-Fn14 inh, TROY signal inh) | HSP90 inh confirm inactive | FLuc counter inactive
O=C1c2ccccc2S(=O)(=O)N1Cc1nc2ccccc2s1	LMP1 NFkB inh 76, HSP90 refold inh 37, TWEAK-Fn14 inh 103, TROY signal inh 79 | HSP90 inh confirm 21 | FLuc counter inactive
O=C(CSc1ccc2nnc(CCNC(=O)c3ccccc3)n2n1)NCc1ccccc1	none
COc1ccccc1OCc1ccc(C(=O)NN)cc1	none
COC(=O)C1(C(=O)OC)C/C=C\CCN(S(=O)(=O)c2ccccc2[N+](=O)[O-])CC1	none (no result: HSF1 inh, LMP1 NFkB inh, HSF1 activator, HSP90 refold inh)
O=C(N=Nc1c(O)[nH]c2ccccc12)c1cc(NS(=O)(=O)c2cccs2)cc(NS(=O)(=O)c2cccs2)c1	none

Source: PubChem BioAssay (several laboratories)
